# Test results reported in PubChem BioAssay (EPA / NIEHS).
# Records with an inconclusive call do not appear. The source made the active and inactive calls. Rule for the calls: active = hit-call score of the fitted dose curve at least 0.9, where 1 is the maximum; inconclusive = response in the unintended direction; inactive = score below 0.9.
# Target: Estrogen receptor (Homo sapiens) (UniProt P03372)
# Assay: NVS_NR_hER: NovaScreen (NVS) Nuclear Receptor Binding Assay for human Estrogen Receptor (ER) (AID 2283348)
# Outline: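 Radioligand competitive displacement binding to estrogen receptor from MCF7 extract, cell-free; 18 h after dosing, scintillation read-out. Primary screen in duplicate at 25 uM; actives followed up in concentration series; loss of signal vs DMSO.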
# Estrogen receptor (Homo sapiens), sequence (P03372 whole entry, looked up, the tested form may be a part): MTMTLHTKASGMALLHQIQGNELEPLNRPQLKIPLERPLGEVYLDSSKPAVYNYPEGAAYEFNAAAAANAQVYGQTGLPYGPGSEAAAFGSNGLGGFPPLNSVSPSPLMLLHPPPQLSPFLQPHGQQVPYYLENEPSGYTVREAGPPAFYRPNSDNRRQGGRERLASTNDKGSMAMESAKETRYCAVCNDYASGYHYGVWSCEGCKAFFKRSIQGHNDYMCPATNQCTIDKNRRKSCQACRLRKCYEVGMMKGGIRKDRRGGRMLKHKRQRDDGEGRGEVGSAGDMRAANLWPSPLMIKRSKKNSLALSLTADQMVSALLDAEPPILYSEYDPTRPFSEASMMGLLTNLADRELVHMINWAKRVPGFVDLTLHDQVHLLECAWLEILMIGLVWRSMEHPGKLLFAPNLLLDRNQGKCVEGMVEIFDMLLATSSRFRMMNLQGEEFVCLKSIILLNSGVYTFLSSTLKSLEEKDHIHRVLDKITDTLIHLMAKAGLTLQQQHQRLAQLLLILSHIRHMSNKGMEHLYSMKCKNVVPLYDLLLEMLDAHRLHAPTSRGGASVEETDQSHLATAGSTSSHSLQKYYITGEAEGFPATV
row,Compound,outcome
1,ClC1=C(Cl)[C@]2(Cl)[C@@H]3[C@@H](Cl)[C@H]4O[C@H]4[C@@H]3C1(Cl)C2(Cl)Cl,inactive
2,c1ccc(-c2ccccc2)cc1,inactive
3,ClC1=C(Cl)[C@]2(Cl)[C@@H]3[C@@H]4C[C@@H]([C@H]5O[C@@H]45)[C@@H]3[C@@]1(Cl)C2(Cl)Cl,inactive
4,Nn1cnnc1,inactive
5,Cc1ccc(O)c(C)c1,inactive
6,CCCN(CCC)N=O,inactive

# Target: Estrogen receptor (Homo sapiens) (UniProt P03372)
# Assay: OT_ER_ERaERa_1440: Odyssey Thera (OT) 24-hour HEK293T Protein-Complementation Assay for Estrogen Receptor-alpha/-alpha Homodimer (AID 2283349);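 note: hits raise fluorescence above DMSO for agonists and antagonists alike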
# Outline: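 HEK293T cells stably expressing the human ER alpha ligand-binding domain (aa 310-547) as a homodimer PCA were dosed for 24 hours. Fluorescence intensity was read by laser scanning cytometry, and gain of signal was fitted relative to DMSO vehicle.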
row,Compound,outcome
1,CN(C)c1nc(=O)n(C2CCCCC2)c(=O)n1C,inactive
2,Sc1ccccc1,inactive
3,Cc1ccccc1[N+](=O)[O-],inactive
4,CCOP(=S)(OCC)SCSC(C)(C)C,inactive
5,O=S(=O)(O)C(F)(F)C(F)(F)C(F)(F)C(F)(F)F,inactive
6,O=C(NC(=O)c1cc(F)c(F)cc1Cl)Nc1cc(F)ccc1N1CCC(C(=O)O)CC1,inactive
7,CC(C)C(=O)OCC(C)(C)C(OC(=O)C(C)C)C(C)C (stereo not drawn),inactive

# Target: Bile acid receptor (Homo sapiens) (UniProt Q96RI1)
# Sequence (Q96RI1 whole entry, looked up): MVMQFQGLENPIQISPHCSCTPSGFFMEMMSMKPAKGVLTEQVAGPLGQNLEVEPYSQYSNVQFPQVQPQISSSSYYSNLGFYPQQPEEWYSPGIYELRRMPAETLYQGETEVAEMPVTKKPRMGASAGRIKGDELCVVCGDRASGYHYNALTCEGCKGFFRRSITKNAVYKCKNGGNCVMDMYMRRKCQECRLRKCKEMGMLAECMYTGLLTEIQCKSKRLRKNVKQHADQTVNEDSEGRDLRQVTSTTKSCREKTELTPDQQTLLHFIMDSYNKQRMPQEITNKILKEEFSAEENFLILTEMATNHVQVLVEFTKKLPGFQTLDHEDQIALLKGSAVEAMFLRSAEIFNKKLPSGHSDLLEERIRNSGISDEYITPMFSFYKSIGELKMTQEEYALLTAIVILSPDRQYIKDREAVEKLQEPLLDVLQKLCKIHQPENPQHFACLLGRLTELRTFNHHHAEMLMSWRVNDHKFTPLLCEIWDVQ
# Assay: NVS_NR_hFXR_Antagonist: NovaScreen (NVS) Nuclear Receptor Binding Assay for human Farnesoid X Receptor Antagonism (FXR) (AID 2283350)
# Outline: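 Cell-free TR-FRET ligand-binding read-out on human FXR (NR1H4) in antagonist mode, measured 1 h after dosing. Primary screen in duplicate at 25 uM, actives retested in concentration series; signal loss scored versus DMSO.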
row,Compound,outcome
1,Cc1cc2c3c(c1)C(c1ccccc1)=N[C@@H](NC(=O)c1ccncc1)C(=O)N3CC2,inactive
2,Clc1ccc(C(Cl)(Cl)Cl)cc1,inactive
3,c1cc2ccc3cccc4ccc(c1)c2c34,inactive

# Target: Estrogen receptor (Homo sapiens) (UniProt P03372)
# Assay: OT_ER_ERaERa_0480: Odyssey Thera (OT) 8-hour HEK293T Protein-Complementation Assay for Estrogen Receptor-alpha/-alpha Homodimer (AID 2283351);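 note: rise in fluorescence from reassembled reporter fragments on ERα LBD homodimer in nucleus or whole cell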
# Outline: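 The readout is complementation of fragments fused to the human ER alpha ligand-binding domain (aa 310-547), stably expressed in HEK293T cells. After 8 h of exposure, the increase in nuclear/cytoplasmic fluorescence was measured by laser scanning cytometry and fitted relative to DMSO.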
row,Compound,outcome
1,Sc1ccccc1,inactive
2,CC1=C2C[C@H]3[C@@H](CC=C4C[C@@H](O)CC[C@@]43C)[C@@H]2CC[C@]12O[C@@H]1C[C@H](C)CN[C@H]1[C@H]2C,inactive
3,C=CC(N)=O,inactive
4,Nn1cnnc1,inactive
5,O=C(N[C@H]1CN2CCC1CC2)c1cc2ccoc2cn1,inactive
6,CN(C)CCO,inactive
7,CCCN(CCC)N=O,inactive

# Target: T1, Estrogen receptor (Homo sapiens) + Estrogen receptor beta (Homo sapiens) (UniProt P03372+Q92731)
# T1 sequence (P03372 whole entry, looked up): as the sequence (P03372 whole entry, looked up, the tested form may be a part) above
# T1 sequence (Q92731 whole entry, looked up): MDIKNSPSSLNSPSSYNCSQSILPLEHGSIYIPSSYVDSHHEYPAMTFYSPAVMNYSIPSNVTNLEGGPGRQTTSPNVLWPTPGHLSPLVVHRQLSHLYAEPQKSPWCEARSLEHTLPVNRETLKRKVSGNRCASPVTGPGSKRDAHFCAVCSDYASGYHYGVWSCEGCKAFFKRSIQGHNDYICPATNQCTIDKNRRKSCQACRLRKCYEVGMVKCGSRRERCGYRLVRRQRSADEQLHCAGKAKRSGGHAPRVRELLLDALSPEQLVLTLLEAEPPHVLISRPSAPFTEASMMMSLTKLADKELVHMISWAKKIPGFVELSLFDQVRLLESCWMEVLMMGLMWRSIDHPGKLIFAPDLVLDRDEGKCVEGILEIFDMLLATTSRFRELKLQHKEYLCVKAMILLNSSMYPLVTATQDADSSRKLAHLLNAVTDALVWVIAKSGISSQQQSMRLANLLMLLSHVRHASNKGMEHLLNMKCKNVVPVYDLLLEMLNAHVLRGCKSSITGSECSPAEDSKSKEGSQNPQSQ
# Assay: OT_ER_ERaERb_0480: Odyssey Thera (OT) 8-hour HEK293T Protein-Complementation Assay for Estrogen Receptor-alpha/-beta Heterodimer (AID 2283352)
# Outline: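 Fluorescence intensity readout from a protein-fragment complementation reporter in HEK293T; ER-alpha/ER-beta LBD heterodimer. Dosing 8 h. Gain-of-signal fit relative to DMSO negative control; laser scanning cytometry of whole-well cell population.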
row,Compound,outcome
1,OCC(O)CO,inactive
2,C1CC2OC2CC1C1CO1 (stereo not drawn),inactive
3,ClC1=C(Cl)[C@]2(Cl)[C@@H]3[C@@H](Cl)[C@H]4O[C@H]4[C@@H]3C1(Cl)C2(Cl)Cl,inactive
4,Cc1cc2c3c(c1)C(c1ccccc1)=N[C@@H](NC(=O)c1ccncc1)C(=O)N3CC2,inactive
5,CCC(C)c1cc([N+](=O)[O-])cc([N+](=O)[O-])c1O (stereo not drawn),inactive
6,Cc1cccc(C)c1N,inactive
7,c1ccc(-c2ccccc2)cc1,inactive
8,Clc1ccc(Cl)cc1,inactive
9,Nn1cnnc1,inactive
10,O=C(N[C@H]1CN2CCC1CC2)c1cc2ccoc2cn1,inactive
11,O=C(NC(=O)c1c(F)cccc1F)Nc1cc(Cl)c(OC(F)(F)C(F)F)c(Cl)c1,inactive
12,CC#Cc1cc(C)nc(Nc2ccccc2)n1,inactive
13,Cc1ccccc1O,inactive
14,Cc1ccc(O)c(C)c1,inactive
15,CN(C)CCO,inactive
16,CC(C)C(=O)OCC(C)(C)C(OC(=O)C(C)C)C(C)C (stereo not drawn),inactive
17,CCCN(CCC)N=O,inactive

# Target: Androgen Receptor/SRC-1 Co-activator, AR (gene 367) (UniProt P10275)
# Sequence (P10275 whole entry, looked up): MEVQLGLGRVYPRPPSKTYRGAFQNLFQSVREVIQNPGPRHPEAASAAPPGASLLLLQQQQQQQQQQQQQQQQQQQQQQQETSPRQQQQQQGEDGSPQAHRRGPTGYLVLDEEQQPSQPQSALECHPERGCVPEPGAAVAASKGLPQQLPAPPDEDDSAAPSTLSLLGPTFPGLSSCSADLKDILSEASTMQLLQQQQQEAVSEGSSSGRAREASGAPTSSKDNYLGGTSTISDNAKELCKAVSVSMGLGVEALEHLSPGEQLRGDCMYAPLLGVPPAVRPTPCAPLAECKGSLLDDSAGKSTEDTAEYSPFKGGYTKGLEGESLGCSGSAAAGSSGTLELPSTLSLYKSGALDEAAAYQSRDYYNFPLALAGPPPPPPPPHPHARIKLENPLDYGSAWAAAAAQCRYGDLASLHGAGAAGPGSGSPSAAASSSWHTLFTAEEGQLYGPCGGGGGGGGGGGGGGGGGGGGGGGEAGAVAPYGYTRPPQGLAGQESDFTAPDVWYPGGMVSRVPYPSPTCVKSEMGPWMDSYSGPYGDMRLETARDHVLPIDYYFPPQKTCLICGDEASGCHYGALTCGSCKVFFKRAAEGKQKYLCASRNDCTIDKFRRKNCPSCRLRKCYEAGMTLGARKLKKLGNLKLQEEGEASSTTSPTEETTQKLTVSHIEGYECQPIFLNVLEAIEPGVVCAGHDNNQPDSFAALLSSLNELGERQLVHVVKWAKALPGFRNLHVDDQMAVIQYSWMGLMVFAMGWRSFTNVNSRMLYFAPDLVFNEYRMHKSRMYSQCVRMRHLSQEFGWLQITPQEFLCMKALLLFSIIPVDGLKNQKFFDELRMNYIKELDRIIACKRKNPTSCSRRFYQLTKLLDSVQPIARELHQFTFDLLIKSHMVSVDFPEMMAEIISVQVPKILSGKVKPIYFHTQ
# Assay: OT_AR_ARSRC1_0960: Odyssey Thera (OT) 16-hour HEK293T Protein-Complementation Assay for Androgen Receptor/SRC-1 Co-activator (AID 2283353);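 note: actives raise the signal above DMSO so potency reflects increased AR and SRC-1 complex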
# Outline: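 HEK293T cells stably expressing AR and SRC-1 fused to Venus YFP fragments, imaged 16 h after dosing. Nuclear/cytoplasmic fluorescence ratio at 488 nm from at least 400 cells per image; gain of signal relative to DMSO.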
Compound,outcome,AC50
CCNc1nc(NC(C)C)nc(SC)n1,inactive,
c1ccc(-c2ccccc2)cc1,inactive,
Cc1ccccc1CO[C@@H]1C[C@@]2(C(C)C)CC[C@]1(C)O2,,79.7 µM (active)
CC1=C2C[C@H]3[C@@H](CC=C4C[C@@H](O)CC[C@@]43C)[C@@H]2CC[C@]12O[C@@H]1C[C@H](C)CN[C@H]1[C@H]2C,inactive,
O=C(N[C@H]1CN2CCC1CC2)c1cc2ccoc2cn1,inactive,
O=C(NC(=O)c1c(F)cccc1F)Nc1cc(Cl)c(OC(F)(F)C(F)F)c(Cl)c1,inactive,
c1cc2ccc3cccc4ccc(c1)c2c34,inactive,

# Target: Androgen Receptor/SRC-1 Co-activator, AR (gene 367) (UniProt P10275)
# Assay: OT_AR_ARSRC1_0480: Odyssey Thera (OT) 8-hour HEK293T Protein-Complementation Assay for Androgen Receptor/SRC-1 Co-activator (AID 2283354);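 note: hits raise the complementation signal above DMSO so AC50 marks enhancers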
# Outline: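 HEK293T cells stably expressing AR and SRC-1 fused to Venus YFP fragments, imaged 8 h after dosing. Complementation fluorescence scored as nuclear/cytoplasmic ratio at 488 nm in at least 400 cells per image; gain fitted versus DMSO.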
row,Compound,outcome
1,CCNc1nc(NC(C)C)nc(SC)n1,inactive
2,c1ccc(-c2ccccc2)cc1,inactive
3,Cc1ccccc1CO[C@@H]1C[C@@]2(C(C)C)CC[C@]1(C)O2,inactive
4,CC1=C2C[C@H]3[C@@H](CC=C4C[C@@H](O)CC[C@@]43C)[C@@H]2CC[C@]12O[C@@H]1C[C@H](C)CN[C@H]1[C@H]2C,inactive
5,O=C(N[C@H]1CN2CCC1CC2)c1cc2ccoc2cn1,inactive
6,O=C(NC(=O)c1c(F)cccc1F)Nc1cc(Cl)c(OC(F)(F)C(F)F)c(Cl)c1,inactive
7,c1cc2ccc3cccc4ccc(c1)c2c34,inactive

# Target: T1, Estrogen receptor (Homo sapiens) + Estrogen receptor beta (Homo sapiens)
# Assay: OT_ER_ERaERb_1440: Odyssey Thera (OT) 24-hour HEK293T Protein-Complementation Assay for Estrogen Receptor-alpha/-beta Homodimer (AID 2283356);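 note: heteromer of ER alpha and ER beta binding domains; hits raise reporter fluorescence and both agonists and antagonists give an increase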
# Outline: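 Readout: mean fluorescence intensity in nucleus (agonists) or nucleus plus cytoplasm (antagonists), read by laser scanning cytometer after 24 h compound exposure of HEK293T cells carrying ERα/ERβ LBD fragment-complementation constructs; DMSO baseline.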
Compound,outcome,AC50
OCC(O)CO,inactive,
CN(C)c1nc(=O)n(C2CCCCC2)c(=O)n1C,inactive,
C1CC2OC2CC1C1CO1 (stereo not drawn),inactive,
ClC1=C(Cl)[C@]2(Cl)[C@@H]3[C@@H](Cl)[C@H]4O[C@H]4[C@@H]3C1(Cl)C2(Cl)Cl,,50 µM (active)
Cc1cc2c3c(c1)C(c1ccccc1)=N[C@@H](NC(=O)c1ccncc1)C(=O)N3CC2,inactive,
CCC(C)c1cc([N+](=O)[O-])cc([N+](=O)[O-])c1O (stereo not drawn),inactive,
Cc1cccc(C)c1N,inactive,
c1ccc(-c2ccccc2)cc1,inactive,
Cc1ccccc1[N+](=O)[O-],inactive,
Clc1ccc(Cl)cc1,inactive,
Nn1cnnc1,inactive,
O=C(N[C@H]1CN2CCC1CC2)c1cc2ccoc2cn1,inactive,
O=S(=O)(O)C(F)(F)C(F)(F)C(F)(F)C(F)(F)F,inactive,
O=C(NC(=O)c1c(F)cccc1F)Nc1cc(Cl)c(OC(F)(F)C(F)F)c(Cl)c1,inactive,
CC#Cc1cc(C)nc(Nc2ccccc2)n1,inactive,
Cc1ccc(O)c(C)c1,inactive,
CN(C)CCO,inactive,
CC(C)C(=O)OCC(C)(C)C(OC(=O)C(C)C)C(C)C (stereo not drawn),inactive,
CCCN(CCC)N=O,inactive,
